Laboratory results published in PubChem BioAssay (NCI).
About 79,000 compounds went through this panel and 15% of them were active in at least one assay; those are over-represented in the sample as a whole. Calls of active or inactive are those of the source. Rule as the data show it: active = growth inhibition above about 70%; inactive = the rest.

Experiments:
[1] = NCI Yeast Anticancer Drug Screen. Data for the rad52 strain (AID 147);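 also: 0% = growth of vehicle-treated control cultures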; details: S. cerevisiae rad52 mutant growth inhibition, hits give high values
Method in brief: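 Yeast strain carrying a DNA damage repair alteration was exposed to test compounds. Growth inhibition was measured relative to vehicle-treated controls.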

[2] = NCI Yeast Anticancer Drug Screen. Data for the wt1 strain (AID 149);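 also: 0% = growth of vehicle-treated wt1 cultures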; details: S. cerevisiae wt1 strain (SPY 50644) growth inhibition, hits give high values
Method in brief: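 Yeast wt1 strain exposed to compounds; growth inhibition measured relative to vehicle-treated controls.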

[3] = NCI Yeast Anticancer Drug Screen. Data for the rad50EPP+ strain (AID 151);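 also: 0% = growth of vehicle-treated control cultures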; details: S. cerevisiae rad50 mutant strain, hits give high values
Method in brief: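 Yeast strain carrying rad50 alteration (rad50EPP+) exposed to compounds; growth inhibition measured relative to vehicle-treated controls.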

[4] = NCI Yeast Anticancer Drug Screen. Data for the mgt1 strain (AID 153); details: S. cerevisiae mgt1 mutant growth inhibition, hits give high values
Method in brief: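 Yeast mgt1 strain (DNA repair/cell-cycle alteration panel) exposed to compounds; growth inhibition measured relative to vehicle-treated controls.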

[5] = NCI Yeast Anticancer Drug Screen. Data for the rad50 strain (AID 155);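 also: 0% = growth of vehicle-only cultures of the same strain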; details: S. cerevisiae rad50 strain growth inhibition, hits give high values
Method in brief: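 Yeast carrying a defined DNA repair defect were exposed to test compounds, and growth was compared with vehicle-treated controls to give percent inhibition.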

[6] = NCI Yeast Anticancer Drug Screen. Data for the mec2-1 strain (AID 157); details: S. cerevisiae mec2-1 strain, hits give high values
Method in brief: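 mec2-1 yeast strain, carrying an alteration in DNA damage repair or cell cycle control, was exposed to compounds; growth inhibition was measured relative to vehicle-treated controls.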

[7] = NCI Yeast Anticancer Drug Screen. Data for the rad14 strain (AID 159);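 also: 0% = growth of vehicle-treated control cultures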; details: S. cerevisiae rad14 strain growth inhibition, hits give high values
Method in brief: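 Yeast cells carrying a defined DNA-repair defect were exposed to compounds, and growth inhibition was calculated relative to vehicle-treated control cultures.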

[8] = NCI Yeast Anticancer Drug Screen. Data for the sgs1 mgt1 strain (AID 161);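 also: 0% = growth of cultures given vehicle only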; details: S. cerevisiae sgs1 mgt1 strain, hits give high values
Method in brief: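 This yeast growth screen uses a strain with defined DNA-repair lesions; compound-treated growth is compared with vehicle-treated growth.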

[9] = NCI Yeast Anticancer Drug Screen. Data for the CLN2oe strain (AID 163);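 also: 0% = growth of vehicle-only control cultures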; details: S. cerevisiae CLN2oe strain, hits give high values
Method in brief: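 Yeast cells carrying a defined cell-cycle control alteration were exposed to test compounds. Growth inhibition was scored against vehicle-treated control cultures.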

[10] = NCI Yeast Anticancer Drug Screen. Data for the cln2 rad14 strain (AID 165);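 also: 0% = growth equal to vehicle treated cultures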; details: S. cerevisiae cln2 rad14 strain, hits give high values
Method in brief: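 Yeast carrying cln2 and rad14 alterations (cell cycle control and DNA damage repair) were exposed to compounds. Growth inhibition was measured against vehicle-treated controls.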

[11] = NCI Yeast Anticancer Drug Screen. Data for the bub3 strain (AID 167); details: S. cerevisiae bub3 mutant strain, hits give high values
Method in brief: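 Compounds were applied to a genetically altered yeast strain carrying a cell-cycle control defect. Growth inhibition was scored against vehicle-treated controls.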

[12] = NCI Yeast Anticancer Drug Screen. Data for the wt2 strain (AID 169);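 also: 0% = growth of vehicle-treated yeast cultures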; details: S. cerevisiae wt2 strain growth inhibition, hits give high values
Method in brief: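 Yeast cells were exposed to test compounds, and growth inhibition was measured relative to vehicle-treated controls.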

[13] = NCI Yeast Anticancer Drug Screen. Data for the sgs1 strain (AID 173);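 also: 0% = growth of vehicle-only control cultures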; details: S. cerevisiae sgs1 mutant, hits give high values
Method in brief: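 Yeast mutant strains carrying defined defects in DNA damage repair or cell cycle control were exposed to test compounds. Growth inhibition was scored against vehicle-treated controls.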

[14] = NCI Yeast Anticancer Drug Screen. Data for the mlh1 rad18 strain (AID 175); details: S. cerevisiae mlh1 rad18 strain growth inhibition, hits give high values
Method in brief: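 Growth inhibition of the yeast strain was measured after compound exposure and expressed relative to vehicle-treated controls. The strain carries defined defects in DNA damage repair.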

[15] = NCI Yeast Anticancer Drug Screen. Data for the rad18 strain (AID 177); details: S. cerevisiae rad18 mutant growth inhibition, hits give high values
Method in brief: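 Yeast carrying a defined DNA damage repair alteration were exposed to compounds. Growth inhibition was expressed relative to vehicle-treated controls.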

[16] = at 5.0 µM (retest, dose inferred, filed as 0.5)
[17] = at 50.0 µM (retest, dose inferred, filed as 5.0)

Measured: growth inhibition

COc1cc(C2c3cc4c(cc3OC(Nc3ccccc3)C2C)OCO4)cc(OC)c1O (stereo not drawn)
active: [1]; at 100.0 µM 86% | [5]; at 50.0 µM 77% | [5]; at 100.0 µM 86% | [6]; [17] 78% | [14]; [17] 99% | [14]; at 50.0 µM 92.5% | [15]; at 100.0 µM 92%
inactive: [1]; at 1.2 µM 1% | [1]; at 3.7 µM 2% | [1]; at 11.0 µM 0% | [1]; at 33.0 µM 2% | [2]; at 1.2 µM 1% | [2]; at 3.7 µM -1% | [2]; at 11.0 µM 2% | [2]; at 33.0 µM 0% | [2]; at 100.0 µM 30% | [3]; at 1.2 µM -1% | [3]; at 3.7 µM -3% | [3]; at 11.0 µM 1% | [3]; at 33.0 µM 1% | [3]; at 100.0 µM 0% | [4]; at 1.2 µM -1% | [4]; at 3.7 µM -3% | [4]; at 11.0 µM -3% | [4]; at 33.0 µM 15% | [4]; at 100.0 µM 38% | [5]; at 1.2 µM 2% | [5]; at 3.7 µM 2% | [5]; [16] -3% | [5]; at 11.0 µM 2% | [5]; at 33.0 µM 2% | [5]; [17] 64% | [6]; at 1.2 µM 0% | [6]; at 3.7 µM 1% | [6]; [16] -5% | [6]; at 11.0 µM 1% | [6]; at 33.0 µM 1% | [6]; at 50.0 µM 36.1% | [6]; at 100.0 µM 67% | [7]; at 1.2 µM 1% | [7]; at 3.7 µM 1% | [7]; at 11.0 µM 4% | [7]; at 33.0 µM 5% | [7]; at 100.0 µM 51% | [8]; [16] -3% | [8]; [17] 6% | [8]; at 50.0 µM 58.7% | [9]; at 1.2 µM 1% | [9]; at 3.7 µM 0% | [9]; at 11.0 µM 1% | [9]; at 33.0 µM 0% | [9]; at 100.0 µM 39% | [10]; [16] 3% | [10]; [17] 52% | [10]; at 50.0 µM 6.9% | [11]; at 1.2 µM -1% | [11]; at 3.7 µM -5% | [11]; [16] 11% | [11]; at 11.0 µM -1% | [11]; at 33.0 µM 0% | [11]; [17] 51% | [11]; at 50.0 µM 43.8% | [11]; at 100.0 µM 41% | [12]; at 1.2 µM -1% | [12]; at 3.7 µM -2% | [12]; at 11.0 µM -1% | [12]; at 33.0 µM 0% | [12]; at 100.0 µM 68% | [13]; at 1.2 µM -1% | [13]; at 3.7 µM 0% | [13]; at 11.0 µM 0% | [13]; at 33.0 µM 2% | [13]; at 100.0 µM 65% | [14]; [16] -1% | [15]; at 1.2 µM 0% | [15]; at 3.7 µM -1% | [15]; at 11.0 µM -7% | [15]; at 33.0 µM 1%
